Hits are enriched below; roughly 5.7% of the tested compounds scored in any of these assays.
hgDAF-12 ag: hgDAF-12 agonism, primary luciferase screen | HEK293 GAL4-hgDAF12 UAS-luciferase reporter, agonist luminescence; normalized to butyrate control | activation, % at 6.8 µM | actives 1.8% (n = 370,000) | AID 687014;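 active means activation above a cutoff set at the mean of all screened compounds plus 3 SD, cut at about 10% in these data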;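 further: 0% = DMSO wells and 100% = sodium butyrate wells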
hcDAF12 agonist: activates DAF-12 receptor from parasite H. contortus. HEK293 hcDAF-12 lit1-tk-luc reporter, luminescence; 0% DMSO, 100% Δ7-dafachronic acid. activation, % at 6.8 µM. actives 1.4% (n = 370,000). AID 652067;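 active means activation above the mean of all tested compounds plus 3 SD, cut at about 5.5% in these data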;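 further: 100% = response to 3 µM Δ7-dafachronic acid high control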
ssDAF12 agonist: activators of S. stercoralis DAF-12 nuclear receptor | HEK293 ssDAF-12/GRIP1 lit1-tk-luc reporter, luminescence; % of 3 µM dafachronic acid response | activation, % at 6.8 µM | actives 1% (n = 370,000) | AID 652126;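 active means activation above the mean over all tested compounds plus 3 SD, cut at about 0.9% in these data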;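 further: 0% = DMSO-only wells and 100% = 3 µM delta7-dafachronic acid wells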
DAX1 inh-1: inhibits human nuclear receptor DAX1; P51843; HEK293 Gal4-DAX1 luciferase reporter, luminescence; inhibition, % at 6.75 µM; actives 0.99% (n = 340,000);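 active means inhibition above the mean over all tested compounds plus 3 SD, cut at about 4.2% in these data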;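 further: 0% = DAX1-transfected cells with DMSO and 100% = empty-vector control cells with DMSO; inhibition shows as a rise in luminescence from relieved DAX1 repression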
Target sequence (P51843 207-470 limits assumed): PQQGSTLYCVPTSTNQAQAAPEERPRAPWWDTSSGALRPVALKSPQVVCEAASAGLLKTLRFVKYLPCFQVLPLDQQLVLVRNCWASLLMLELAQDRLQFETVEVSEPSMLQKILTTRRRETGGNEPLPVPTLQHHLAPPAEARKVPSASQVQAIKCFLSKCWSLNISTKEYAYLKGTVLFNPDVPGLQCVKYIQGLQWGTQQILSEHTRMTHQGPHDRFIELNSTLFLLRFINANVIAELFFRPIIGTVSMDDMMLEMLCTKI
DAX1 inh-2: inhibitors of DAX1 repression of SF-1 activated StAR promoter; HEK293T StAR-luciferase reporter, SF-1/DAX-1 repression relief; AID 652010; actives 1.1% (n = 370,000); inhibition, % at 6.8 µM;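 active means inhibition above the mean over all tested compounds plus 3 SD, cut at about 3.6% in these data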;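 further: 0% = DAX-1 cells with DMSO and 100% = cells lacking DAX-1 with DMSO; higher inhibition means more luminescence from relief of DAX-1 repression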
AHR activator: activators of human aryl hydrocarbon receptor; actives 2.5% (n = 320,000); AHR-responsive luciferase reporter cells, luminescence; P35869; activation, % at 5 µM; in the data active means activation above about 47%;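 further: 0% = vehicle wells and 100% = reference agonist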
LXRb hcDAF ctr: LXR-beta agonism as hcDAF-12 counter-screen; 3,400 tested, under 10 active; shares compounds with hcDAF12 agonist; activation, % at 6.8 µM; HEK293 Gal4-LXR tk-luc reporter, luminescence, 24 h; normalized: DMSO 0%, positive control 100%;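 active means mean percent activation of the reporter above a cutoff set as the average over tested compounds plus their standard deviation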
Target sequence (P55055 whole entry, looked up, the tested form may be a part): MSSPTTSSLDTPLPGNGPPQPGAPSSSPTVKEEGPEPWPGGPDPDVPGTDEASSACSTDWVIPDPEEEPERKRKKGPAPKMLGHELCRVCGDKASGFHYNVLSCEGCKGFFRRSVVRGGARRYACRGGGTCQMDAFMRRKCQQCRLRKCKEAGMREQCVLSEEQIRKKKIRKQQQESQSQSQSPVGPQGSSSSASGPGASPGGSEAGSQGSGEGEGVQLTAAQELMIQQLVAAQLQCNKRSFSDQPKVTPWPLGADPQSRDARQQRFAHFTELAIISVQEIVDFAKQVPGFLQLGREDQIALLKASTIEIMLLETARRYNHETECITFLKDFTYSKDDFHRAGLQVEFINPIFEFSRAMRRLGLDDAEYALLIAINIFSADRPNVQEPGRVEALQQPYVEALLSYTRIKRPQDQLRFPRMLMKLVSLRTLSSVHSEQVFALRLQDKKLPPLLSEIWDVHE
hcDAF12 conf: hcDAF-12 agonism, confirmation assay | actives 61% (n = 3,400) | shares compounds with hcDAF12 agonist | activation, % at 6.8 µM | AID 743032 | HEK293 hcDAF-12 lit1-tk-luc reporter, luminescence; % of Δ7-dafachronic acid response;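 active means mean activation across triplicate tests above the threshold derived from the earlier primary screen, cut at about 5.5% in these data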;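 further: 0% = DMSO only wells and 100% = 3 µM Δ7-dafachronic acid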
The depositor's hits bear a star.

COc1cccc(C=NNc2nc3ccccc3s2)c1OC was read as hgDAF-12 ag 12.9*, hcDAF12 agonist 7.6*, ssDAF12 agonist 0.4, DAX1 inh-1 6.8*, DAX1 inh-2 3.6*, LXRb hcDAF ctr 1.2 and hcDAF12 conf 3.5.
For N#Cc1c(SCC(=O)Nc2nc3ccccc3s2)sc2c(O)cc(=O)[nH]c12 the results were hgDAF-12 ag 3.8, hcDAF12 agonist 7.9*, ssDAF12 agonist 0.8, DAX1 inh-1 -1.1, DAX1 inh-2 0.7, AHR activator 24.5, LXRb hcDAF ctr 0.2 and hcDAF12 conf 5.1.
`CCCCOc1ccc(NC(=O)Nc2nnc(C)s2)cc1` gave hgDAF-12 ag 0.4, hcDAF12 agonist 8.5*, ssDAF12 agonist 1.1*, DAX1 inh-1 1.6, DAX1 inh-2 0.5, AHR activator 24.3, LXRb hcDAF ctr -0.4 and hcDAF12 conf 4.2.
COc1ccc(OC)c(NC(=O)NC2CCCCCCC2)c1 was read as hgDAF-12 ag 1.9, hcDAF12 agonist -1.2, ssDAF12 agonist -1.1, DAX1 inh-1 -1.0 and DAX1 inh-2 0.2.
`CCOC(=O)c1sc(=NC(=O)c2ccc(C)cc2)n(C)c1C` gave hgDAF-12 ag 11.2*, hcDAF12 agonist 9.7*, ssDAF12 agonist 1.2*, DAX1 inh-1 1.9, DAX1 inh-2 3.6, AHR activator 44.4, LXRb hcDAF ctr 0.6 and hcDAF12 conf 9.7*.
`c1ccc(-c2noc(-c3cccc4ccccc34)n2)cc1` gave hgDAF-12 ag 12.4*, hcDAF12 agonist 16.6*, ssDAF12 agonist 2.9*, DAX1 inh-1 3.0, DAX1 inh-2 3.7*, AHR activator 51.0*, LXRb hcDAF ctr 1.1 and hcDAF12 conf 16.4*.
`N#Cc1ccc(NC(=O)c2cc(S(=O)(=O)N3CCOCC3)ccc2N2CCCC2)cc1` gave hgDAF-12 ag 1.8, hcDAF12 agonist -1.0, ssDAF12 agonist -0.5, DAX1 inh-1 -0.2, DAX1 inh-2 1.7 and AHR activator -2.1.
For COc1cc2c(cc1OC)C(=O)CCC2 the results were hgDAF-12 ag -0.9, hcDAF12 agonist -1.5, ssDAF12 agonist -0.9, DAX1 inh-1 0.4 and DAX1 inh-2 -2.7.
Screening O=C(COC(=O)c1c(Cl)ccc(Cl)c1Cl)NCC1CCCO1 (stereo not drawn) returned hgDAF-12 ag 0.3, hcDAF12 agonist -0.4, ssDAF12 agonist -1.6, DAX1 inh-1 -0.3, DAX1 inh-2 0.8 and AHR activator 2.1.
For COc1cccc(-c2nc(-c3ccccc3)no2)c1 the results were hgDAF-12 ag 18.7*, hcDAF12 agonist 9.4*, ssDAF12 agonist 2.0*, DAX1 inh-1 3.6, DAX1 inh-2 3.8*, AHR activator 38.2, LXRb hcDAF ctr 1.7 and hcDAF12 conf 14.9*.
Screening CCNC(=S)Nc1ccc(Oc2ccccc2)cc1 returned hgDAF-12 ag 2.3, hcDAF12 agonist 0.6, ssDAF12 agonist -0.6, DAX1 inh-1 -0.3, DAX1 inh-2 -0.1 and AHR activator 3.2.
Screening CC1CN(C(=O)c2ccccc2OCc2ccc(Cl)cc2Cl)CC(C)O1 (stereo not drawn) returned hgDAF-12 ag 0.3, hcDAF12 agonist -1.4, ssDAF12 agonist -1.7, DAX1 inh-1 -0.2, DAX1 inh-2 -2.3 and AHR activator 1.7.
`CCOC(=O)c1cc(-c2ccc(OC)cc2)n[nH]1` gave hgDAF-12 ag 3.3, hcDAF12 agonist 0.5, ssDAF12 agonist -0.8, DAX1 inh-1 0.0, DAX1 inh-2 1.5 and AHR activator 3.5.
Screening COc1ccc(CCN2CC(C(=O)OCC(=O)Nc3c(C)nn(-c4ccccc4)c3C)CC2=O)cc1OC (stereo not drawn) returned hgDAF-12 ag -1.0, hcDAF12 agonist -1.4, ssDAF12 agonist -0.9, DAX1 inh-1 -0.4, DAX1 inh-2 0.5 and AHR activator 6.4.
Screening COC(=O)c1cc(=O)nc(NN=C(C)C)s1 returned hgDAF-12 ag 3.5, hcDAF12 agonist -0.5, ssDAF12 agonist -0.9 and DAX1 inh-2 -0.1.
C[C@@H]1CN([C@H](C)CO)C(=O)CCCn2cc(nn2)CO[C@H]1CN(C)S(=O)(=O)c1cn(C)cn1 was read as hgDAF-12 ag -0.1, hcDAF12 agonist 0.7, ssDAF12 agonist -0.2 and DAX1 inh-2 0.6.
For Cc1c(/N=C(\[O-])Nc2ccc(Br)cc2)sn[n+]1C the results were hgDAF-12 ag 11.2*, hcDAF12 agonist 7.0*, ssDAF12 agonist 0.6, DAX1 inh-2 3.0, AHR activator -7.0, LXRb hcDAF ctr 1.7 and hcDAF12 conf 7.5*.
Screening Cn1cncc1C#Cc1ccc(N2C(c3ccsc3)=Cc3ccc(F)cc3C2c2c[nH]c3ccccc23)cc1 (stereo not drawn) returned hgDAF-12 ag 5.5, hcDAF12 agonist 3.1, ssDAF12 agonist -0.7 and DAX1 inh-2 0.6.
Screening CCOC(=O)c1sc(NC(=O)c2ccc(C)o2)nc1C returned hgDAF-12 ag 10.6*, hcDAF12 agonist 8.8*, ssDAF12 agonist 0.3, DAX1 inh-1 1.4, DAX1 inh-2 3.6, AHR activator 9.4, LXRb hcDAF ctr 1.1 and hcDAF12 conf 8.6*.
Screening CCCCN(C(=O)c1cccc(S(=O)(=O)N2CCOCC2)c1)c1c(N)n(CCC)c(=O)[nH]c1=O returned hgDAF-12 ag 2.3, hcDAF12 agonist 8.2*, ssDAF12 agonist -1.1, DAX1 inh-1 2.7, DAX1 inh-2 0.3, AHR activator 2.8, LXRb hcDAF ctr -0.3 and hcDAF12 conf 1.6.
CC(=O)Nc1ccc(S(=O)(=O)Nc2nc3ccccc3nc2N2CCc3ccccc3C2)cc1 was read as hgDAF-12 ag 8.1, hcDAF12 agonist 10.8*, ssDAF12 agonist 2.2*, DAX1 inh-1 0.9, DAX1 inh-2 2.7, AHR activator 53.6*, LXRb hcDAF ctr 0.3 and hcDAF12 conf 6.7*.
For CCCOc1ccc(CCC(=O)N/N=C/c2ccncc2)cc1 the results were hgDAF-12 ag 1.4, hcDAF12 agonist -2.9, ssDAF12 agonist -1.2, DAX1 inh-1 -2.2, DAX1 inh-2 -0.2 and AHR activator 9.2.
Screening O=C1NCCN1c1ccccc1 returned hgDAF-12 ag 1.9, hcDAF12 agonist -0.5, ssDAF12 agonist -0.6, DAX1 inh-1 3.9 and DAX1 inh-2 -0.8.
`O=C1c2ccccc2C(=O)C1c1nccc2ccccc12` gave hgDAF-12 ag 18.0*, hcDAF12 agonist 26.6*, ssDAF12 agonist 4.0*, DAX1 inh-1 2.0, DAX1 inh-2 3.0, AHR activator 51.2*, LXRb hcDAF ctr 2.0 and hcDAF12 conf 24.1*.

Screening results from PubChem.
